Source: PubChem BioAssay (National Center for Advancing Translational Sciences (NCATS))
Shown are actives, neighbours in structure and some others; about 2.4% of the full set was active somewhere.
TRHR agonist-1 – qHTS for Small Molecule Agonists and Allosteric Enhancers of Human TRH Receptor: Primary Screen for Agonists | AID 493084, 2011 | Thyrotropin-releasing hormone receptor (Homo sapiens), P34981 | TRHR cells, calcium flux fluo-8, FDSS agonist mode | activation, % at 2 µM | actives 0.18% (n = 360,000); in the data active = activation above about 30%; note: 0% is about no effect
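In this calcium-flux screen, cells bearing human TRHR are dye-loaded with fluo-8, baselined for 10 cycles, then exposed to library compounds; positive kinetic calcium responses during the agonist phase mark hits, with TRH as control.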
GLP1R cytotox – qHTS of GLP-1 Receptor Inverse Agonists: Cytotox Screen; Potency, µM (top dose mostly 38.3 µM), for the others: at the highest dose activity change, negative = inhibition, actives largely listed as inhibitors; actives 0.13% (n = 410,000); HEK293 cAMP-luciferase reporter cells, luminescence, 24 h; AID 624418, 2012;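 note: loss of luciferase light is scored as toxicity; potency is the fitted concentration of half-maximal effect; % is set by controls: 0 for no effect and ±100 for the full control effect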
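To flag toxic compounds, the library was rerun on cells for 24 hr at 37 deg C and 5% CO2. Viability-linked luminescence was captured 12 min after adding luciferase detection reagent.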
PTHR1 ag – qHTS for PTHR1 Agonists: Primary Screen. Parathyroid hormone/parathyroid hormone-related peptide receptor (Homo sapiens), Q03431. HEK293 GP2 PTHR1 cells, GloSensor cAMP luminescence, 1 h. Potency, µM (titrated, usually from 115 µM), for inactives: at the highest dose activation, hits mostly activators. actives 0.075% (n = 410,000). AID 743266, 2014; note: potency is the fitted concentration of half-maximal effect; nearly all actives have a fitted effect of over 55% in size
Target sequence (Q03431 whole entry, looked up): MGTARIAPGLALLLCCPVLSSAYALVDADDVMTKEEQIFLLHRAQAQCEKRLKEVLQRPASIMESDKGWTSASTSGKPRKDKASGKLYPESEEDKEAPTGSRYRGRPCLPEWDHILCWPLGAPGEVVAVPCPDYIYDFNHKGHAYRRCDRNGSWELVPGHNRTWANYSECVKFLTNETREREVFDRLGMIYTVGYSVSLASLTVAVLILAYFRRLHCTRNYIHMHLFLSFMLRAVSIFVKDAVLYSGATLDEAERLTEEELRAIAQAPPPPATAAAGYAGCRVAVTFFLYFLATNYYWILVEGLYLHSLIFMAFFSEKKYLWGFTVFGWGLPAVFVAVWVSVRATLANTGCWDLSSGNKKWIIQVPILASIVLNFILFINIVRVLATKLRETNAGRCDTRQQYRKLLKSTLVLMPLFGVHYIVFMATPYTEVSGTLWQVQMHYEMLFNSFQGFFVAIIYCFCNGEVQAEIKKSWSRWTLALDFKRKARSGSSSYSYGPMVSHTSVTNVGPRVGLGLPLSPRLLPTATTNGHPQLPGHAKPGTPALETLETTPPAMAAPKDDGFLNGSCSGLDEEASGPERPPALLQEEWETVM
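HEK-293-derived GP2 cells expressing PTHR1 and a GloSensor cAMP reporter, 3,000/well, plated overnight, given luciferin plus IBMX (each 0.5 mM as added) for 1 h at 37 °C, then compound for 1 h at 37 °C. Luminescence was read after 15 min at room temperature.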
GLP-1R inv ag – qHTS of GLP-1 Receptor Inverse Agonists (Inhibition Mode). Potency, µM (highest dose often 38.3 µM), without a hit: at the highest dose activity change, negative = inhibition, actives largely listed as inhibitors. actives 1.6% (n = 410,000). HEK293 GLP-1R CRE-luciferase, luminescence, 24 h; GLP-1R form is constitutively active; note: potency is the fitted concentration of half-maximal effect; % is set by controls: 0 for no effect and ±100 for the full control effect; nearly all actives have a fitted effect of over 55% in size
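HEK293 cells stably co-expressing constitutively active GLP-1R and a cAMP-responsive luciferase reporter were seeded in DMEM with 10% Nu serum, given compounds after 12 h, and incubated 24 h at 37 deg C. Luminescence was then read.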
GLP-1R agonist – qHTS of GLP-1 Receptor Agonists. AID 624172, 2012. Potency, µM (titrated, usually from 45.6 µM), for inactives: top-dose activation, hits mostly activators. actives 0.007% (n = 380,000). Glucagon-like peptide 1 receptor (Homo sapiens), P43220. HEK293 GLP-1R CRE-luciferase, luminescence, 4-6 h; cells express a hypersensitive GLP-1R form; note: potency is the fitted concentration of half-maximal effect; % of control where 0% means no effect
TRHR enhancer-1 – qHTS for Small Molecule Agonists and Allosteric Enhancers of Human TRH Receptor: Primary Screen for Enhancers; Thyrotropin-releasing hormone receptor (Homo sapiens), P34981; TRHR cells, fluo-8 calcium fluorescence, EC20 TRH enhancement; enhancement, % at 2 µM; actives 0.66% (n = 360,000); AID 493056, 2011; in the data active = enhancement above about 30%; note: 0% is about no effect
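Enhancer read-out: after compound pinning and an initial kinetic agonist-mode read, an EC20 of TRH (10 nM final) was injected and fluo-8 calcium signal (Ex 480/Em 530) followed at 1 s/cycle for 100 cycles in TRHR-expressing cells.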
TRHR enhancer-2 – qHTS for Small Molecule Agonists and Allosteric Enhancers of Human TRH Receptor: Confirmation Screen for Enhancers | TRH receptor cell assay, enhancer confirmation qHTS | AID 493076, 2011 | activity change, negative = inhibition, % at 46.1 µM | 970 tested, under 10 active | shares compounds with TRHR enhancer-1;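 note: compound effect scored on response to added TRH at EC20 of 10 nM; 0% is about no effect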
TRHR agonist-2 – qHTS for Small Molecule Agonists and Allosteric Enhancers of Human TRH Receptor: Confirmation Screen for Agonists; actives 8% (n = 970); TRHR-expressing cells, agonist activation read-out; Potency, µM (doses to about 46.1 µM), without a hit: top-dose activation, most hits filed as activators; shares compounds with TRHR enhancer-1; note: potency is the fitted concentration of half-maximal effect; 0% is about no effect; nearly all actives have a fitted effect of over 75% in size
* marks the source's active call; other numbers are inactive results; i = inactive; ? = inconclusive; · = no result given; [ ] = dose if it differs, or a comment. Unless noted, calls come from the whole dose curve; as a rule, active = well fitted curve in the direction sought with a large enough effect; inconclusive = small, poorly fitted or top-dose-only effect, or another doubt; inactive = no such curve, though single readings can be large; an effect the other way counts as inactive or inconclusive.

SMILES	TRHR agonist-1	GLP1R cytotox	PTHR1 ag	GLP-1R inv ag	GLP-1R agonist	TRHR enhancer-1	TRHR enhancer-2	TRHR agonist-2
O=c1c2ccccc2nc(-c2ccccc2Cl)n1-c1cccc(O)c1	0	-5%	i	0.89µM*	-1%	0	·	·
CC1(C)C(C(=O)N2CCN(C(=O)c3ccccc3)CC2)C1(C)C	1	-16%	i	?	2%	0	·	·
O=C(NCCN1CCOCC1)c1ccc(Cl)nc1	75*	-11%	i	2%	4%	1	5	0%
CCC12C=CCN3CCC4(c5cc(Br)c(OC)cc5N(C)C4C(O)(C(=O)OC)C1OC(C)=O)C32 (stereo unspecified)	6	-1%	-1%[57.5 µM]	?	-10%	-8	·	·
COc1ccc(-n2c(/C=C/c3ccc(O)cc3)nc3ccccc3c2=O)cc1	1	-29%	-48%	10µM*	9%	20	·	·
COc1cc(/C=C2/SC(=S)N(Cc3ccccc3)C2=O)ccc1OCC(=O)O	1	-23%	i	?	-3%	3	·	·
O=C1NC(=O)N(c2cccc(Cl)c2)C(=O)/C1=C\c1ccc(Sc2nc3ccccc3[nH]2)o1	47*	17%	-1%	1%	-33%	22	7	?
Cc1cnc(-n2c(=S)[nH]c3ccccc3c2=O)s1	0	20%	i	7%	-2%	0	·	·
S=C=Nc1cccc(C2(N3CCCCC3)CCCCC2)c1	-1	?	i	8.9µM*	20%	4	·	·
COc1cc(C(=O)Oc2ccccc2/C=N/NC(=O)c2ccc(C)cc2)cc(OC)c1OC	1	?	i	1.6µM*	4%	-17	·	·
O=C1NC(=S)N(c2ccccc2)C(=O)/C1=C/c1ccco1	1	-8%	-9%	-15%	-3%	-6	·	·
Cc1ccccc1-c1nc(CS(=O)CC(=O)N2CCC3(CC2)OCCO3)c(C)o1 (stereo unspecified)	-1	-6%	i	2%	-2%	42*	-4	-1%
CCC1(C)OC(c2ccccc2)=C/C(=C/C=C2C(=O)NC(=O)NC2=O)O1 (stereo unspecified)	41*	163%	-33%	6%	9%	-4	-3	?
Cc1ccc(Cn2nnnc2CN2CCC(n3nnc4cc(C(F)(F)F)ccc43)CC2)cc1	1	-12%	-22%	10µM*	-1%	-3	·	·
CCOC(=O)[C@]12Cc3cc(C)ccc3[C@H]1N(Cc1ccccc1)C(=O)c1ccccc12	·	1%	-23%	?	-1%	·	·	·
CC(=O)[C@@]1(O)CC[C@H]2[C@@H]3CC=C4C[C@@H](O)CC[C@]4(C)[C@H]3CC[C@@]21C	0	3%	i	0%	4%	1	·	·
COc1cccc(C(=O)C2CCCN(Cc3cccc(C)n3)C2)c1 (stereo unspecified)	-2	?	-22%	?	4%	19	·	·
COC(=O)c1ccc(COc2ccccc2/C=N/NS(=O)(=O)c2ccc(C)cc2)cc1	0	?	i	0%	-12%	1	·	·
CN1C(=O)C(=Cc2ccccc2OCCOc2ccc([N+](=O)[O-])cc2)C(=O)N(C)C1=O	-3	-29%	-17%	?	12%	-1	·	·
O=C(CN1CC=C(c2ccccc2)CC1)NC(=O)NCc1ccccc1	-1	8%	-12%	-18%	4%	62*	?	3%
CC(Cc1ccccc1)N1C(=O)c2ccccc2C1=O (stereo unspecified)	0	0%	-4%	-11%	-4%	55*	-13	2%
